# Data as given in the supplement of paper PMC8975748.
# Where a name gives a salt, the structure may show the parent alone.
# Tested on: Saccharomyces cerevisiae BY4741 SeMeCo community
# Assay: z-score of subpopulation abundance vs DMSO median, subpopulation auxotrophic for HU; higher = larger share of this subpopulation than in DMSO controls
# Conditions: 10 µM; 24 h; SM minimal medium; subpopulation (auxotrophy): HU
# Method: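 Fluorescent four-plasmid SeMeCo (self-establishing metabolically cooperating S. cerevisiae BY4741 community; plasmids pH-mRuby2, pL-mWasabi, pU-eCFP, pM-TagRFP657) was grown 24 h in minimal SM medium with each Selleck FDA-approved drug at 10 µM in 384-well plates. Cells were fixed and imaged by high-content confocal microscopy. For each auxotrophic subpopulation (and the prototroph), a z-score gives the deviation from the DMSO vehicle-control population median.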
row,Structure (SMILES),z-score of subpopulation abundance
1,CC[C@H]1OC(=O)[C@H](C)[C@@H](O[C@H]2C[C@@](C)(OC)[C@@H](O)[C@H](C)O2)[C@H](C)[C@@H](O[C@@H]2O[C@H](C)C[C@H](N(C)C)[C@H]2O)[C@](C)(O)C[C@@H](C)[C@@H]2N[C@@H](COCCOC)O[C@H]([C@H]2C)[C@]1(C)O [Dirithromycin],-0.26
2,C[C@]12CC[C@@H]3c4ccc(OS(=O)(=O)O)cc4CC[C@H]3[C@@H]1CCC2=O [Estropipate],-0.17
3,CC1=C(C(=O)O)N2C(=O)[C@@H](NC(=O)[C@H](N)c3ccccc3)[C@H]2SC1 [Cephalexin],-0.74
4,CN1CCN(C2=Nc3ccccc3Oc3ccc(Cl)cc32)CC1 [Loxapine Succinate],0.53
5,Cc1cc(CC(C)CC(C)(C)C)n(O)c(=O)c1 (stereo not given) [Piroctone Olamine],31.8
6,CCN(CC)CCOC(=O)c1ccc(N)cc1Cl [Chloroprocaine HCl],-0.26
7,CC(=O)Oc1ccccc1C(=O)O [Aspirin],-0.71
8,c1ccc(-c2ccc(C(c3ccccc3)n3ccnc3)cc2)cc1 (stereo not given) [Bifonazole],1.01
9,CC[C@@]1(O)C(=O)OCc2c1cc1n(c2=O)Cc2cc3cc(O)ccc3nc2-1 [(S)-10-Hydroxycamptothecin],-1.09
10,CN(Cc1ccc(C(C)(C)C)cc1)Cc1cccc2ccccc12 [Butenafine HCl],-0.86
11,CCOC(=O)C1=C[C@]2(CC)CCCN3CCc4c(n1c1ccccc41)[C@@H]32 [Vinpocetine],-0.02
12,COc1cc(Cc2cnc(N)nc2N)cc(OC)c1OC [Trimethoprim],0
13,CN1CC2c3ccccc3Oc3ccc(Cl)cc3C2C1 (stereo not given) [Asenapine maleate],-0.59
14,CCN1CCN(C(=O)N[C@@H](C(=O)N[C@@H]2C(=O)N3[C@@H]2SC(C)(C)[C@@H]3C(=O)O)c2ccccc2)C(=O)C1=O [Piperacillin Sodium],-0.25
15,OB1OCc2cc(F)ccc21 [Tavaborole (AN-2690)],5.21
16,C=CC[N+]1([C@H]2C[C@H]3[C@@H]4CC[C@H]5C[C@H](O)[C@@H](N6CCOCC6)C[C@]5(C)[C@H]4CC[C@]3(C)[C@H]2OC(C)=O)CCCC1 [Rocuronium Bromide],-0.39
17,COC(=O)C1=C(C)NC(C)=C(C(=O)OC2CCCN(Cc3ccccc3)C2)C1c1cccc([N+](=O)[O-])c1 (stereo not given) [Benidipine HCl],-0.01
18,CCCNC(C)C(=O)Nc1ccccc1C (stereo not given) [Prilocaine],0.57
19,O=C(NCCN1CCOCC1)c1ccc(Cl)cc1,-1.32
20,CCCCCCCN(CC)CCCC(O)c1ccc(NS(C)(=O)=O)cc1 (stereo not given) [Ibutilide Fumarate],0.97

row,Structure (SMILES),z-score of subpopulation abundance
1,CN1CCCN=C1/C=C/c1cccc(O)c1 [Oxantel Pamoate],-0.96
2,CC(C(O)c1ccc(O)cc1)N1CCC(Cc2ccccc2)CC1 (stereo not given) [Ifenprodil Tartrate],-0.43
3,Clc1ccc(COC(Cn2ccnc2)c2ccc(Cl)cc2Cl)cc1 (stereo not given) [Econazole],5.61
4,O=C(O)Cc1ccccc1Nc1c(Cl)cccc1Cl [Diclofenac acid],-1.1
5,O=C(O)c1ccccc1C(=O)Nc1ccc(S(=O)(=O)Nc2nccs2)cc1 [Phthalylsulfathiazole],1.23
6,"C[C@@H](CN1CC(=O)NC(=O)C1)N1CC(=O)NC(=O)C1 [Dexrazoxane HCl (ICRF-187, ADR-529)]",-0.7
7,OC1(c2ccc(Cl)c(C(F)(F)F)c2)CCN(CCCC(c2ccc(F)cc2)c2ccc(F)cc2)CC1 [Penfluridol],0.66
8,OCCN1CCN(CCCN2c3ccccc3Sc3ccc(C(F)(F)F)cc32)CC1 [Fluphenazine dihydrochloride],0.37
9,CCC[S+]([O-])c1ccc2[nH]c(NC(=O)OC)nc2c1 (stereo not given) [Albendazole Oxide],-0.21
10,Oc1c(Br)cc(Br)c2cccnc12 [Broxyquinoline],16.9
11,Fc1ccc([C@@H]2CCNC[C@H]2COc2ccc3c(c2)OCO3)cc1 [Paroxetine mesylate],-0.22
12,CCCCCNC(=N)N/N=C/c1c[nH]c2ccc(OC)cc12 [Tegaserod Maleate],0.48
13,COCCOC(=O)C1=C(C)NC(C)=C(C(=O)OC(C)C)C1c1cccc([N+](=O)[O-])c1 (stereo not given) [Nimodipine],0.19
14,COc1ccc2c3c1O[C@H]1C[C@@H](O)C=C[C@@]31CCN(C)C2 [Galanthamine HBr],-0.13
15,CCn1cc(C(=O)O)c(=O)c2cnc(N3CCNCC3)nc21 [Pipemidic acid],-0.06
16,CN1CCN(CCCN2c3ccccc3Sc3ccc(Cl)cc32)CC1 [Prochlorperazine dimaleate salt],0.89
17,COc1ccnc(C[S+]([O-])c2nc3cc(OC(F)F)ccc3[nH]2)c1OC (stereo not given) [Pantoprazole sodium],0.06
18,CC[C@H]1OC(=O)[C@H](C)[C@@H](O[C@H]2C[C@@](C)(OC)[C@@H](O)[C@H](C)O2)[C@H](C)[C@@H](O[C@@H]2O[C@H](C)C[C@H](N(C)C)[C@H]2O)[C@](C)(O)C[C@@H](C)C(=O)[C@H](C)[C@H]2OC(=O)O[C@@]21C [Erythromycin Cyclocarbonate],0.76
19,Cc1cc(O)c(C(=O)N[C@@H](C(=O)N[C@@H]2C(=O)N3C(C(=O)O)=C(CSc4nnnn4C)CS[C@H]23)c2ccc(O)cc2)cn1 [Cefpiramide sodium],0.5
20,CN[C@@H]1[C@@H](O)[C@@H](O[C@@H]2[C@@H](O)[C@H](O[C@H]3O[C@H](CN)[C@@H](O)[C@H](O)[C@H]3O)[C@@H](N)C[C@H]2NC(=O)[C@@H](O)CN)OC[C@]1(C)O [Isepamicin Sulphate],1.15
